High-throughput results from PubChem BioAssay.
FEN1 inh – inhibitors of human flap endonuclease 1 | Potency, µM (series often up to 114 µM), without a hit: at the top dose activity change, negative = inhibition, usual class: inhibitors | AID 588795 | 390,000 tested, 0.35% active | Recombinant FEN1 flap cleavage, fluorescence, 15 min; further: potency means the concentration at half of the fitted maximal effect; on the % scale 0 is the no-effect control and ±100 the full control effect; nearly all actives have a fitted effect of over 65% in size
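Quantitative HTS format: each compound was titrated, incubated with 10 nM nuclease for 15 min at room temperature, then challenged with flap substrate at 50 nM final. Signal change over 15 min gave concentration–effect curves.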
POLK inh – inhibitors of human DNA polymerase kappa; Q9UBT6; purified Pol kappa, fluorescent DNA synthesis assay, 10 min; Potency, µM (highest dose often 107 µM), for the others: at the top dose activity, negative = inhibition, hits mostly inhibitors; 400,000 tested, 0.53% active; AID 588579; further: potency means the concentration at half of the fitted maximal effect; on the % scale 0 is the no-effect control and ±100 the full control effect
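Fluorescent qHTS in 1536-well format: enzyme (10 nM) and compound sat 15 min at room temperature before 50 nM substrate (final) was added. Signal taken at 0 and 10 min; no-enzyme buffer wells were negative controls.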
WRN inhibitor – WRN helicase (human) inhibition. Q14191. WRN helicase unwinding, fluorescent forked duplex, kinetic. Potency, µM (doses to about 114 µM), without a hit: at the top dose activity change, negative = inhibition, actives largely listed as inhibitors. 360,000 tested, 0.46% active; further: potency means the concentration at half of the fitted maximal effect; on the % scale 0 is the no-effect control and ±100 the full control effect; nearly all actives have a fitted effect of over 55% in size
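Fluorescence dequenching readout, ex 525 nm/em 598 nm, kinetic mode: forked duplex DNA (100 nM final) with adjacent fluorophore and quencher unwound by WRN (20 nM final) with 2 mM ATP. Compound preincubation 15 min, room temperature.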
POLI inh – inhibitors of human DNA polymerase iota | Potency, µM (titrated, usually from 115 µM), without a hit: at the highest dose activity, negative = inhibition, actives largely listed as inhibitors | 390,000 tested, 1% active | Pol iota fluorescent replication assay, 10 min; further: potency means the concentration at half of the fitted maximal effect
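Fluorescent replication assay read twice, at 0 min and 10 min after adding 50 nM (final) substrate. Enzyme (10 nM) and compounds were first incubated 15 min at room temperature; enzyme-free buffer wells were negative controls.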
Pol eta inh – DNA polymerase eta (human) inhibition. Q9Y253. recombinant Pol eta, fluorescent DNA replication assay. Potency, µM (doses to about 114 µM), inactives show top-dose activity change, negative = inhibition, usual class: inhibitors. 390,000 tested, 1.2% active. AID 588591; further: potency means the concentration at half of the fitted maximal effect; on the % scale 0 is the no-effect control and ±100 the full control effect
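Fluorescent replication assay: 50 nM final substrate added after a 15 min room-temperature compound preincubation with 10 nM enzyme. Signal taken at 0 min and again at 10 min.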
Pol beta inh-1 – blocks human DNA polymerase beta activity. Pol beta primer extension/strand displacement, fluorescence kinetic. 340,000 tested, 1.3% active. Potency, µM (highest dose often 114 µM), inactives show at the top dose activity change, negative = inhibition, most hits filed as inhibitors. P06746; further: potency means the concentration at half of the fitted maximal effect; on the % scale 0 is the no-effect control and ±100 the full control effect
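Pol beta (10 nM) and compounds were preincubated 15 min at room temperature, then 50 nM substrate (final) started primer extension/strand displacement. Reads were taken at 0 and 10 min; concentration-response data were fitted to a four-parameter Hill equation.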
Pol beta inh-2 – Inhibitors of human DNA polymerase beta, hit validation | Pol beta primer extension/strand displacement, fluorescence kinetic | 250 tested, 87% active | shares compounds with Pol beta inh-1 | AID 540280 | Potency, µM, most hits filed as inhibitors; calls by dose curve; further: potency means the concentration at half of the fitted maximal effect
Klenow counter – inhibits Klenow fragment polymerase in counter-screen; shares compounds with Pol beta inh-1; Klenow exo- polymerase counter-screen, fluorescent DNA substrate; activity change, negative = inhibition, % at 57.1 µM; 250 tested, under 10 active; AID 540300
HIV RT inh – HIV-1 RT inhibition, pol beta selectivity check; shares compounds with Pol beta inh-1; HIV-1 RT polymerase activity, counter-screen; activity % (negative = inhibition, positive = activation), % at 57.1 µM; 250 tested, under 10 active
POLB valid – DNA polymerase beta inhibition, radiolabeled validation; shares compounds with Pol beta inh-1; radiolabeled primer extension gel assay, phosphorimager; inhibition, % at 10 µM; 110 tested, 91% active; AID 540325;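 active means inhibition at 10 µM of 30% or more; inconclusive means no clear call, values can overlap the other calls; inactive means inhibition at 10 µM under 30%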
PGK validate – blocks T. brucei phosphoglycerate kinase. shares compounds with POLK inh. TbPGK coupled GAPDH assay, Kinase-Glo luminescence. Potency, µM (highest dose often 57.5 µM), for inactives: top-dose activity change, negative = inhibition, most hits filed as inhibitors. 500 tested, 79% active; further: potency means the concentration at half of the fitted maximal effect; on the % scale 0 is the no-effect control and ±100 the full control effect; nearly all actives have a fitted effect of over 65% in size
Pol iota confirm – Human Pol iota inhibitor confirmatory assay | shares compounds with POLK inh | Pol iota primer extension, TAMRA/BHQ fluorescence | Potency, µM, most hits filed as inhibitors | 1,500 tested, 77% active | AID 720496; further: potency means the concentration at half of the fitted maximal effect
An asterisk follows results filed as active; [ ] = remark or other dose. This is a sample that favours compounds with a hit; in the whole collection about 2.4% have one here. Unless noted, the call rests on the fitted dose curve; in most records, active means well fitted curve in the direction sought with a large enough effect; inconclusive means small, poorly fitted or top-dose-only effect, or another doubt; inactive means no such curve, though single readings can be large; an effect the other way counts as inactive or inconclusive.

What do the screens show for `CCOc1ccccc1NC(=O)C(C)Sc1nc2c(c(=O)[nH]1)CCCC2` (centres undefined)?
FEN1 inh: 17.5%; POLK inh: -2.6%; POLI inh: 10.4%; Pol beta inh-1: 5.5%

How did Nc1c(C(=O)NC2CC2)sc2nc3c(c(-c4ccco4)c12)CC/C3=C/c1ccco1 do in these assays?
FEN1 inh: 5.62µM*; POLK inh: 0.708µM*; WRN inhibitor: 50.1µM*; POLI inh: inconclusive; Pol eta inh: 0.708µM*; Pol beta inh-1: 0.631µM*; Pol beta inh-2: 28.2*; Klenow counter: -22.1; HIV RT inh: inconclusive; POLB valid: 100.0*

Results for Cc1ccc2nc(-c3cccc(N)c3)[nH]c2c1 ?
FEN1 inh: 1.2%; POLK inh: -5.0%; WRN inhibitor: -7.0%[57.1 µM]; POLI inh: -2.3%; Pol eta inh: -8.2%; Pol beta inh-1: 2.9%

Results for O=C(Nc1cccc(-c2cn3ccccc3n2)c1)c1cc2ccccc2oc1=O ?
FEN1 inh: inconclusive; POLK inh: -17.5%; WRN inhibitor: inconclusive; POLI inh: inconclusive; Pol eta inh: inconclusive; Pol beta inh-1: 3.98µM*; Pol beta inh-2: 5.62*; Klenow counter: 28.3; HIV RT inh: 47.5; Pol iota confirm: inconclusive

Results for COc1cc(/C=C(/C#N)c2nc3ccccc3[nH]2)ccc1Oc1ncccc1[N+](=O)[O-] ?
FEN1 inh: -12.5%; POLK inh: -41.2%; WRN inhibitor: inconclusive; POLI inh: inconclusive; Pol eta inh: inconclusive; Pol beta inh-1: 12.6µM*; Pol beta inh-2: 12.6*; Klenow counter: -6.6; HIV RT inh: 10.0; Pol iota confirm: inconclusive

Results for CCOC(=O)c1cc(-c2ccc(N3CCOCC3)cc2)nn1-c1ccccc1C(=O)O ?
FEN1 inh: -5.4%; POLK inh: -15.8%; WRN inhibitor: inconclusive; POLI inh: inconclusive; Pol eta inh: inconclusive; Pol beta inh-1: 12.6µM*; Pol beta inh-2: 20*; Klenow counter: 10.3; HIV RT inh: 21.1; Pol iota confirm: inconclusive

How did CCCc1nccn1S(=O)(=O)c1cc(Br)ccc1OC do in these assays?
FEN1 inh: -4.2%; POLK inh: -3.5%[60.1 µM]; POLI inh: 11.5%; Pol eta inh: -14.8%; Pol beta inh-1: -24.1%

Results for CCN(CC)c1ccc(/C=C(\C#N)C(=O)NCc2ccco2)cc1 ?
Pol beta inh-1: 19.2%
